PubChem BioAssay (NCATS)
Results filed as inconclusive are left out. Entries that show only a call come without a potency. Calls of active or inactive are those of the source. Unless noted, calls follow the shape of the dose curve; as a rule, active = well fitted curve in the direction sought with a large enough effect; inconclusive = small, poorly fitted or top-dose-only effect, or another doubt; inactive = no such curve, though single readings can be large; an effect the other way counts as inactive or inconclusive.

How the values were obtained:
[1] = S16 Schwann cell viability assay (CellTiter-Glo assay) (AID 624031);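 also: native untransfected S16 rat Schwann cells; cellular ATP luminescence as a viability measure; nearly all actives have a fitted effect of over 70% in size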
Procedure, shortened: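 Cells were seeded at 500-750 per well in phenol red-free DMEM with 10% FBS and left overnight. Compounds or DMSO were pinned in, incubation ran 24 h at 37 °C/5% CO2, then CellTiter-Glo reagent was added and luminescence measured.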

3D7 = test: qHTS profiling for inhibitors of Plasmodium falciparum proliferation (AID 504749); also: nearly all actives have a fitted effect of over 60% in size; also: potency is read from the fitted curve at half-maximal effect; details: P. falciparum in erythrocytes, SYBR Green DNA, 72 h; series mostly up to 12.8 µM
Procedure, shortened: (§1)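 Fluorescence of SYBR Green-bound parasite DNA, read at 485/535 nm, served as the growth measure. Infected erythrocytes were cultured with compound 72 h; artemisinin (0.29 uM) and DMSO wells defined the normalization range.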

AS120 = test: as above; details: P. falciparum in erythrocytes, SYBR Green DNA, 72 h; series mostly up to 12.8 µM
Procedure, shortened: as §1

CP217 = test: as above; details: P. falciparum in erythrocytes, SYBR Green DNA, 72 h; series mostly up to 12.8 µM
Procedure, shortened: as §1

CP237 = test: as above; details: P. falciparum in erythrocytes, SYBR Green DNA, 72 h; series mostly up to 12.8 µM
Procedure, shortened: as §1

CP250 = test: as above; details: P. falciparum in erythrocytes, SYBR Green DNA, 72 h; series mostly up to 12.8 µM
Procedure, shortened: as §1

CP252 = test: as above; details: P. falciparum in erythrocytes, SYBR Green DNA, 72 h; series mostly up to 12.8 µM
Procedure, shortened: as §1

CP266 = test: as above; details: P. falciparum in erythrocytes, SYBR Green DNA, 72 h; series mostly up to 12.8 µM
Procedure, shortened: as §1

CP269 = test: as above; details: P. falciparum in erythrocytes, SYBR Green DNA, 72 h; series mostly up to 12.8 µM
Procedure, shortened: as §1

CP305 = test: as above; details: P. falciparum in erythrocytes, SYBR Green DNA, 72 h; series mostly up to 12.8 µM
Procedure, shortened: as §1

CP325 = test: as above; details: P. falciparum in erythrocytes, SYBR Green DNA, 72 h; series mostly up to 12.8 µM
Procedure, shortened: as §1

CP329 = test: as above; details: P. falciparum in erythrocytes, SYBR Green DNA, 72 h; series mostly up to 12.8 µM
Procedure, shortened: as §1

DIV30 = test: as above; details: P. falciparum in erythrocytes, SYBR Green DNA, 72 h; series mostly up to 12.8 µM
Procedure, shortened: as §1

Dd2 = test: as above; details: P. falciparum in erythrocytes, SYBR Green DNA, 72 h; series mostly up to 12.8 µM
Procedure, shortened: as §1

HB3 = test: as above; details: P. falciparum in erythrocytes, SYBR Green DNA, 72 h; series mostly up to 12.8 µM
Procedure, shortened: as §1

JCK = test: as above; details: P. falciparum in erythrocytes, SYBR Green DNA, 72 h; series mostly up to 12.8 µM
Procedure, shortened: as §1

N140 = test: as above; details: P. falciparum in erythrocytes, SYBR Green DNA, 72 h; series mostly up to 12.8 µM
Procedure, shortened: as §1

SC27B = test: as above; details: P. falciparum in erythrocytes, SYBR Green DNA, 72 h; series mostly up to 12.8 µM
Procedure, shortened: as §1

TAB113 = test: as above; details: P. falciparum in erythrocytes, SYBR Green DNA, 72 h; series mostly up to 12.8 µM
Procedure, shortened: as §1

[2] = target: 3',5'-cyclic-AMP phosphodiesterase 4B (Homo sapiens) (UniProt Q07343); test: qHTS Assay for Inhibitors of PDE-IV (AID 607; active = well fitted activation curve with a large enough effect in the main read-out, with a control signal flat, not every such curve was filed as active)
3',5'-cyclic-AMP phosphodiesterase 4B (Homo sapiens), sequence (Q07343 whole entry, looked up): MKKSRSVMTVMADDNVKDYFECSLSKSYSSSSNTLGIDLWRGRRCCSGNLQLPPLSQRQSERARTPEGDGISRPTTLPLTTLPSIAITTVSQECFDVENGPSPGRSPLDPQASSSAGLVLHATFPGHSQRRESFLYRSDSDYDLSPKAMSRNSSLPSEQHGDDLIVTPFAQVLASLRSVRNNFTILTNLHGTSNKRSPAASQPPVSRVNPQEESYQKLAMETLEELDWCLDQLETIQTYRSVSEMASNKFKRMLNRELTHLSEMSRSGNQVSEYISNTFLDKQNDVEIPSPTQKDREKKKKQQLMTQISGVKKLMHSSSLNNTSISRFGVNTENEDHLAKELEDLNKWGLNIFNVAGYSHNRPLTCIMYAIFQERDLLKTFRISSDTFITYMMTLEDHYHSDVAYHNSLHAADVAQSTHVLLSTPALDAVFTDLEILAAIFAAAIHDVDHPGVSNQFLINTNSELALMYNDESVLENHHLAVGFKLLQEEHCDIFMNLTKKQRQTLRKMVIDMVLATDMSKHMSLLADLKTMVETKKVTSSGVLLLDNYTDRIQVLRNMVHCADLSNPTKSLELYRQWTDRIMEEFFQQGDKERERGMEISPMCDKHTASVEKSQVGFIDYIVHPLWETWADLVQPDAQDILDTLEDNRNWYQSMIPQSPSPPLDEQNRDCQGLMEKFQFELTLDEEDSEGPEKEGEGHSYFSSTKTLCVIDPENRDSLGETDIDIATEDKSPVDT
Procedure, shortened: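 The readout is membrane depolarisation from a cAMP-sensing CNG channel, detected with a potential dye at ex 535/em 590. Cells were HEK293-derived (endogenous PDE-IV) at 1000 cells/well, titrated up to 22.9 uM final.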

Structure (SMILES) | outcome [1] | Potency (3D7) | Potency (AS120) | Potency (CP217) | Potency (CP237) | Potency (CP250) | Potency (CP252) | Potency (CP266) | Potency (CP269) | Potency (CP305) | Potency (CP325) | Potency (CP329) | Potency (DIV30) | Potency (Dd2) | Potency (HB3) | Potency (JCK) | Potency (N140) | Potency (SC27B) | Potency (TAB113) | outcome [2]
CCC1OC(=O)C(C)[C@@H](O[C@H]2C[C@@](C)(OC)C(O)C(C)O2)C(C)[C@@H](O[C@@H]2OC(C)CC(N(C)C)C2O)[C@@](C)(O)CC(C)C(=O)[C@@H](C)C(O)[C@]1(C)O (some centres undefined) | inactive | inactive | inactive | inactive | inactive | inactive | inactive | inactive | inactive | inactive | inactive | inactive | inactive | inactive | inactive | inactive | inactive | inactive | inactive | –
CC(C)=CCC[C@](C)(O)C1CC=C(C)CC1 (some centres undefined) | inactive | inactive | inactive | inactive | inactive | inactive | inactive | – | inactive | inactive | inactive | inactive | inactive | inactive | inactive | inactive | inactive | inactive | inactive | –
C/C1=C2N=C(/C=C3N=C(/C(C)=C4\[N-]C(C)(C5N=C1C(C)(CCC(=O)NCC(C)OP(=O)([O-])O[C@H]1C(O)C(n6cnc7cc(C)c(C)cc76)O[C@@H]1CO)C5CC(N)=O)C(C)(CC(N)=O)C4CCC(N)=O)C(C)(CC(N)=O)C\3CCC(N)=O)C(C)(C)C/2CCC(N)=O.[CH2-]C1OC(n2cnc3c(N)ncnc32)C(O)C1O.[Co] (some centres undefined) | inactive | inactive | inactive | inactive | inactive | inactive | inactive | inactive | inactive | inactive | inactive | inactive | inactive | inactive | inactive | inactive | inactive | inactive | inactive | –
COC1C=CO[C@@]2(C)Oc3c(C)c(O)c4c(O)c(c5c(nc6cc(C)ccn65)c4c3C2=O)NC(=O)/C(C)=C\C=CC(C)C(O)[C@@H](C)C(O)C(C)[C@@H](OC(C)=O)C1C (some centres undefined) | inactive | 12.6 µM (active) | 2.51 µM (active) | 10 µM (active) | 8.91 µM (active) | – | 10 µM (active) | – | 10.7 µM (active) | – | – | – | 1.35 µM (active) | 12.6 µM (active) | 11.2 µM (active) | – | 3.55 µM (active) | 12.6 µM (active) | 12.6 µM (active) | –
CCCCCCCCCc1ccc(OCCOCCOCCOCCOCCOCCOCCOCCOCCO)cc1 | – | – | – | – | – | inactive | inactive | inactive | – | inactive | inactive | inactive | inactive | – | – | inactive | – | – | inactive | –
CC(=O)OCC(=O)[C@@]12OC3(CCCC3)OC1CC1C3CCC4=CC(=O)C=C[C@@]4(C)[C@]3(F)C(O)C[C@]12C (some centres undefined) | inactive | – | 11.2 µM (active) | – | – | inactive | – | inactive | inactive | inactive | inactive | inactive | – | – | – | inactive | 11.2 µM (active) | – | – | –
C=Cc1c(C)/c2[n-]/c1=C\c1[n-]c(c(CC)c1C)/C=c1\[n-]c3c(c1C)C(=O)C(C(=O)[O-])C=3c1[n-]c(c(C)c1CCC(=O)[O-])\C=2.[Cu].[Na+].[Na+] (centres undefined) | inactive | inactive | – | – | – | – | – | inactive | inactive | inactive | inactive | inactive | inactive | – | – | inactive | – | – | – | –
C[C@@]12CCC(=O)C=C1C=CC1C2CC[C@]2(C)C1CC[C@@]21CCC(=O)O1 (some centres undefined) | inactive | inactive | inactive | – | inactive | – | inactive | inactive | inactive | inactive | inactive | inactive | inactive | inactive | inactive | inactive | – | inactive | inactive | –
N[C@@H]1C(O)OC(CO)C(O)C1O (some centres undefined) | inactive | inactive | inactive | inactive | inactive | inactive | inactive | inactive | – | inactive | inactive | inactive | inactive | inactive | inactive | inactive | inactive | inactive | inactive | –
Nc1nc2ncc(CNc3ccc(C(=O)NC(CCC(=O)O)C(=O)O)cc3)nc2c(=O)[nH]1 (centres undefined) | inactive | inactive | inactive | inactive | inactive | inactive | inactive | inactive | inactive | inactive | inactive | inactive | inactive | inactive | inactive | inactive | inactive | inactive | inactive | –
CCC1OC(=O)CC(O)C(C)[C@@H](O[C@@H]2OC(C)[C@H](O[C@@H]3C[C@@](C)(O)C(O)C(C)O3)C(N(C)C)C2O)[C@H](CC=O)CC(C)C(=O)/C=C/C(C)=C/[C@@H]1COC1OC(C)C(O)C(OC)[C@@H]1OC (some centres undefined) | inactive | – | – | – | – | – | – | – | – | – | – | – | – | 0.891 µM (active) | – | inactive | – | – | – | –
C[C@@H](CN1c2ccccc2Sc2ccccc21)N(C)C | – | – | – | – | – | – | – | – | – | – | – | – | – | – | – | – | – | – | – | inactive
CO[C@]12C(COC(N)=O)C3=C(C(=O)C(C)=C(N)C3=O)N1CC1NC12 (some centres undefined) | – | – | 0.562 µM (active) | 1.78 µM (active) | inactive | 1.12 µM (active) | 0.794 µM (active) | – | – | – | – | – | – | 0.398 µM (active) | 1 µM (active) | 5.01 µM (active) | 0.631 µM (active) | 1 µM (active) | 0.891 µM (active) | –
C[C@@]12C=CC(=O)C=C1CCC1C3CC(O)[C@@](O)(C(=O)CO)[C@]3(C)CC(O)[C@]12F (some centres undefined) | inactive | inactive | inactive | inactive | inactive | inactive | inactive | inactive | inactive | inactive | inactive | inactive | inactive | inactive | inactive | inactive | inactive | inactive | inactive | –
NC(CCC(=O)N[C@@H](CS)C(=O)NCC(=O)O)C(=O)O (some centres undefined) | – | 6.31 µM (active) | – | – | 3.55 µM (active) | – | – | inactive | 15.1 µM (active) | – | – | – | 12 µM (active) | 5.01 µM (active) | 3.16 µM (active) | – | 4.47 µM (active) | – | 7.94 µM (active) | –
NC(C(=O)O)[C@@H]1CC(Cl)=NO1 (some centres undefined) | – | 1 µM (active) | 1.78 µM (active) | 1.12 µM (active) | 1.26 µM (active) | 2.82 µM (active) | 2.82 µM (active) | 3.79 µM (active) | 2.69 µM (active) | 1.51 µM (active) | 2.69 µM (active) | 3.01 µM (active) | 3.38 µM (active) | 0.708 µM (active) | 1.78 µM (active) | 5.62 µM (active) | 1.26 µM (active) | 1.41 µM (active) | 1 µM (active) | –
CC(C)Oc1ccc2c(=O)cc(-c3ccccc3)oc2c1 | inactive | inactive | inactive | inactive | inactive | – | inactive | inactive | inactive | inactive | inactive | inactive | inactive | inactive | inactive | inactive | inactive | inactive | inactive | –
